Data published in PubChem BioAssay (Tox21).
Records with an inconclusive call do not appear. The source made the active and inactive calls. Unless noted, the call rests on the fitted dose curve; in most records, active means well fitted curve in the direction sought with a large enough effect in the repeat runs; inconclusive means weak or mixed curves; inactive means no such curve, though single readings can be large; an effect the other way counts as inactive or inconclusive.

Legend:
[1] = molecular target: Progesterone receptor (Homo sapiens) (UniProt P06401); assay: qHTS assay to identify small molecule antagonists of the progesterone receptor (PR) signaling pathway (AID 1346795; active means well fitted inhibition curve with a large enough effect in the signal ratio in the repeat runs, not every such curve was filed as active; the % refers to the signal ratio)
Outline: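 In HEK293T cells bearing the PR-UAS-bla reporter, compound effects on promegestone-driven (1 nM) beta-lactamase expression are assessed after 16 hr using a fluorescent FRET substrate incubated 2 hr at room temperature.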

[2] = qHTS assay to identify small molecule antagonists of the progesterone receptor (PR) signaling pathway - cell viability counter screen (AID 1346798); further: series mostly up to about 92 µM; nearly all actives have a fitted effect of over 50% in size
Outline: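 Following a 4 hr attachment, PR-UAS-bla HEK293T cells in charcoal-stripped FBS medium were exposed to compounds with R5020 for 16 hr; CellTiter-Glo was added and luminescence read after 30 min at room temperature.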

[3] = qHTS assay to identify small molecule agonists of the progesterone receptor (PR) signaling pathway - cell viability counter screen (AID 1346799; calls by dose curve; further: nearly all actives have a fitted effect of over 45% in size; further: potency means the concentration at half of the fitted maximal effect)
Outline: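 Here, 3,000 PR-UAS-bla HEK293T cells per well were treated with compounds for 16 hr after a 6 hr preincubation at 37C and 5% CO2; cell viability is the CellTiter-Glo luminescence signal.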

[4] = qHTS assay to identify small molecule antagonists of the TGF-beta/Smad signaling pathway - cell viability counter screen (AID 1346824); further: nearly all actives have a fitted effect of over 50% in size
Outline: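 SBE-bla HEK 293T cells, incubated overnight, then compound plus 0.25 ng/mL TGF-beta1 (stock added) for 5 hr at 37 C. Viability was read in the same wells by CellTiter-Glo luminescence after 30 min at room temperature.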

[5] = qHTS assay to identify small molecule agonists of the TGF-beta/Smad signaling pathway - cell viability counter screen (AID 1346829); further: top concentration of the series differs between compounds; nearly all actives have a fitted effect of over 45% in size
Outline: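 Here the cytotoxicity of library compounds is measured in SBE-bla HEK 293T cells treated for 5 hr, using CellTiter-Glo added to wells already read for the beta-lactamase reporter.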

[6] = qHTS assay to identify small molecule agonists of the TGF-beta/Smad signaling pathway (AID 1346859; active means well fitted activation curve with a large enough effect in the signal ratio in the repeat runs, not every such curve was filed as active; the % refers to the signal ratio; further: series mostly up to about 77 µM)
Outline: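 Each well held 4,000 SBE-bla HEK 293T cells incubated overnight before compound addition; 5 hr later the cleavable FRET substrate went on for 2 hr at room temperature, and fluorescence was read at two emissions.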

[7] = molecular target: Thyrotropin-releasing hormone receptor (Homo sapiens) (UniProt P34981); assay: qHTS assay to identify small molecule antagonists of the thyrotropin-releasing hormone receptor (TRHR) signaling pathway (AID 1346877; active means well fitted inhibition curve with a large enough effect in the repeat runs, not every such curve was filed as active; further: series mostly up to about 51 µM)
Outline: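 Calcium signal in dye-loaded TRHR/HEK293 cells; compounds added 5 min before TRH (1 nM final); fluorescence monitored 3 min at 1 s steps.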

[8] = molecular target: Thyrotropin-releasing hormone receptor (Homo sapiens) (UniProt P34981); assay: qHTS assay to identify small molecule agonists of the thyrotropin-releasing hormone receptor (TRHR) signaling pathway (AID 1346891; calls by dose curve; further: series mostly up to about 58 µM)
Outline: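 Screening of agonists relied on calcium signalling in HEK293 cells expressing human TRHR: dye loading 2 h at 37 °C preceded compound addition and a 3-min fluorescence time course.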

[9] = Human pregnane X receptor (PXR) small molecule agonists, qHTS cell viability counter screen (AID 1346977); further: nearly all actives have a fitted effect of over 50% in size; further: potency means the concentration at half of the fitted maximal effect
Outline: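 Tox21 qHTS format; PXR-Luc HepG2, 2,000/well, charcoal-stripped FBS 5%. Cpd exposure 24hr. Read: CellTiter-Fluor fluorescence, multiplexed with luciferase.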

[10] = Caspase-3/7 induction in HepG2 cells by small molecules, qHTS assay (AID 1346978); further: nearly all actives have a fitted effect of over 15% in size
Outline: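 Wild-type HepG2 cells, 2,000/well, settled 5 hr at 37 C and 5% CO2, then compound-treated for 17 hr; caspase-3/7 activity read by luminescent Caspase-Glo 3/7 after 30 min at room temperature.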

[11] = Caspase-3/7 induction in CHO-K1 cells by small molecules, qHTS cell viability counter screen (AID 1346979); further: nearly all actives have a fitted effect of over 35% in size; further: potency means the concentration at half of the fitted maximal effect
Outline: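 CellTiter-Fluor viability check, qHTS format: wild-type CHO-K1, 16hr compound treatment, 1hr reagent incubation, fluorescence read.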

[12] = Caspase-3/7 induction in HepG2 cells by small molecules, qHTS cell viability counter screen (AID 1346981); further: nearly all actives have a fitted effect of over 30% in size; further: potency means the concentration at half of the fitted maximal effect
Outline: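 After a 5-hr attachment period at 37 C and 5% CO2, wild-type HepG2 cells received compounds in DMSO. Sixteen hours later CellTiter-Fluor was dispensed and the fluorescent signal quantified after a further hour.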

[13] = molecular target: Nuclear receptor subfamily 1 group I member 2 (Rattus norvegicus) (UniProt Q9R1A7); assay: Rat pregnane X receptor (rPXR) activation by small molecules, qHTS assay (AID 1346983); conditions: rPXR luciferase reporter cells, One-Glo luminescence, 24 h; active compounds read high; further: nearly all actives have a fitted effect of over 20% in size
Outline: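 Cell-based rPXR activation assay: rPXR cells, 2,000 per well, rested 5hr at 37 C, then exposed to compounds in DMSO for 24 hr at 37 C. Luciferase activity read by One-Glo luminescence after 30 min at room temperature.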

[14] = molecular target: Nuclear receptor subfamily 1 group I member 2 (Homo sapiens) (UniProt O75469); assay: CYP3A4 induction through human pregnane X receptor (PXR) by small molecules, qHTS assay (AID 1346984); further: nearly all actives have a fitted effect of over 40% in size
Outline: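 Cells (DPX-2; HepG2 with PXR element plus CYP3A4-promoter luciferase) settled 5hr, then were treated 24hr at 37C. A 3hr, 3uM-final Luciferin-IPA step preceded luminescence measurement with One-Glo.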

[15] = molecular target: Nuclear receptor subfamily 1 group I member 2 (Homo sapiens) (UniProt O75469); assay: Human pregnane X receptor (PXR) activation by small molecules, qHTS assay (AID 1346985); further: nearly all actives have a fitted effect of over 40% in size
Outline: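 DPX-2 cells (HepG2 co-transfected with a PXR response element and a CYP3A4-promoter luciferase construct) were seeded at 2,000 per well, rested 5 hr at 37C, then exposed to DMSO-dissolved compounds for 24 hr. Activation was read as luciferase luminescence.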

[16] = molecular target: Acetylcholinesterase (Homo sapiens) (UniProt P22303); assay: Acetylcholinesterase (AChE) small molecule antagonists: colormetric cell-based qHTS assay (AID 1347395; calls by dose curve; further: nearly all actives have a fitted effect of over 30% in size)
Outline: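 AChE inhibition read colorimetrically via DTNB–thiocholine in SH-SY5Y cells. Compound 30 min, substrate 90 min, both 37 C.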

[17] = molecular target: Acetylcholinesterase (Homo sapiens) (UniProt P22303); assay: Acetylcholinesterase (AChE) small molecule antagonists: enzyme-based qHTS assay (AID 1347397; calls by dose curve; further: nearly all actives have a fitted effect of over 55% in size); conditions: Potency: AChE enzyme activity inhibition; outcome: AChE enzyme activity inhibition
Outline: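 In this quantitative HTS, compounds from the Tox21 10K collection were preincubated 30 min at ambient temperature with recombinant human AChE dispensed at 50 mU/mL. Hydrolysis of acetylthiocholine was then followed for 10 min by DTNB colour development.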

[18] = molecular target: Acetylcholinesterase (Homo sapiens) (UniProt P22303); assay: Acetylcholinesterase (AChE) small molecule antagonists: fluorescence cell-based qHTS assay (AID 1347398; calls by dose curve; further: nearly all actives have a fitted effect of over 50% in size); conditions: Potency: AChE activity; outcome: AChE activity
Outline: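 Cells (SH-SY5Y) attached overnight, were dosed with compound or DMSO vehicle for 30 min at 37 C, and then incubated 40 min at room temperature with acetylthiocholine and Thiolite Green; green fluorescence indexed AChE activity.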

[19] = Caspase-3/7 induction in CHO-K1 cells by small molecules, qHTS assay (AID 1346980); further: nearly all actives have a fitted effect of over 15% in size
Outline: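 Wild-type CHO-K1 cells exposed to compounds for 17hr at 37 C, 5% CO2. Caspase-3/7 activity then measured by Caspase-Glo 3/7 luminescence after 30min at room temperature.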

[20] = molecular target: Nuclear receptor subfamily 1 group I member 2 (Homo sapiens) (UniProt O75469); assay: Human pregnane X receptor (PXR) small molecule agonists, qHTS assay (AID 1346982); further: nearly all actives have a fitted effect of over 35% in size; further: potency means the concentration at half of the fitted maximal effect
Outline: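 Tox21 qHTS; PXR-Luc HepG2; compounds pinned from DMSO; 24 hr, 37 C; ONE-Glo luciferase detection, 30 min room temperature.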
On the % scale 0 is the no-effect control and ±100 the full control effect.

Acetylcholinesterase (Homo sapiens), sequence (P22303 whole entry, looked up): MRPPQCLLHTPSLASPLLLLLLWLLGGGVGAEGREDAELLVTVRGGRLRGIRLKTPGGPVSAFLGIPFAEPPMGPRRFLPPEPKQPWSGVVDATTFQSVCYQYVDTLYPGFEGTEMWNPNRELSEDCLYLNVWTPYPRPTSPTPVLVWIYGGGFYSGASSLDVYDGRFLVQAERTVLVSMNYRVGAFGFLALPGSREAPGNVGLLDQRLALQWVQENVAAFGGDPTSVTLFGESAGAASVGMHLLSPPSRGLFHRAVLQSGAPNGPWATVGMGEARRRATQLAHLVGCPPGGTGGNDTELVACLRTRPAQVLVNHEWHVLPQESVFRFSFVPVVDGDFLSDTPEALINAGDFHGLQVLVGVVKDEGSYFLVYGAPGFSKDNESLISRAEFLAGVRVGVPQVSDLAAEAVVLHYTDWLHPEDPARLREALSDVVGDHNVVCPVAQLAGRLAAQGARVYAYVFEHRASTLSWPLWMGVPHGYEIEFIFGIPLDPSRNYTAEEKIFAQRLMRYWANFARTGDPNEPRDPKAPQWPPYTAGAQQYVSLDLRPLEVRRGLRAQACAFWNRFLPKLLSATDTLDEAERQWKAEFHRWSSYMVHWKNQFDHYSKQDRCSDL
Nuclear receptor subfamily 1 group I member 2 (Rattus norvegicus), sequence (Q9R1A7 whole entry, looked up): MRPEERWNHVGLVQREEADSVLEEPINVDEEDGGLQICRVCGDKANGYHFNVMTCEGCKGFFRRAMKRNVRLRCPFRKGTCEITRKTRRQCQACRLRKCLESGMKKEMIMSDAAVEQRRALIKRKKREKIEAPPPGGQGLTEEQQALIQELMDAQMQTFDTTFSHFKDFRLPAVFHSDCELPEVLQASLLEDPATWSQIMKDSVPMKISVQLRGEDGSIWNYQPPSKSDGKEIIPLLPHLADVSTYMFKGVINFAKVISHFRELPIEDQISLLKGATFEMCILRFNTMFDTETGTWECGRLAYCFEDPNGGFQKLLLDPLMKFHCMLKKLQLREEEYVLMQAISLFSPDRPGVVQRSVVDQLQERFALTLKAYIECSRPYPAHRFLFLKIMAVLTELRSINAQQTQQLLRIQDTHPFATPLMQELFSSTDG
Progesterone receptor (Homo sapiens), sequence (P06401 whole entry, looked up): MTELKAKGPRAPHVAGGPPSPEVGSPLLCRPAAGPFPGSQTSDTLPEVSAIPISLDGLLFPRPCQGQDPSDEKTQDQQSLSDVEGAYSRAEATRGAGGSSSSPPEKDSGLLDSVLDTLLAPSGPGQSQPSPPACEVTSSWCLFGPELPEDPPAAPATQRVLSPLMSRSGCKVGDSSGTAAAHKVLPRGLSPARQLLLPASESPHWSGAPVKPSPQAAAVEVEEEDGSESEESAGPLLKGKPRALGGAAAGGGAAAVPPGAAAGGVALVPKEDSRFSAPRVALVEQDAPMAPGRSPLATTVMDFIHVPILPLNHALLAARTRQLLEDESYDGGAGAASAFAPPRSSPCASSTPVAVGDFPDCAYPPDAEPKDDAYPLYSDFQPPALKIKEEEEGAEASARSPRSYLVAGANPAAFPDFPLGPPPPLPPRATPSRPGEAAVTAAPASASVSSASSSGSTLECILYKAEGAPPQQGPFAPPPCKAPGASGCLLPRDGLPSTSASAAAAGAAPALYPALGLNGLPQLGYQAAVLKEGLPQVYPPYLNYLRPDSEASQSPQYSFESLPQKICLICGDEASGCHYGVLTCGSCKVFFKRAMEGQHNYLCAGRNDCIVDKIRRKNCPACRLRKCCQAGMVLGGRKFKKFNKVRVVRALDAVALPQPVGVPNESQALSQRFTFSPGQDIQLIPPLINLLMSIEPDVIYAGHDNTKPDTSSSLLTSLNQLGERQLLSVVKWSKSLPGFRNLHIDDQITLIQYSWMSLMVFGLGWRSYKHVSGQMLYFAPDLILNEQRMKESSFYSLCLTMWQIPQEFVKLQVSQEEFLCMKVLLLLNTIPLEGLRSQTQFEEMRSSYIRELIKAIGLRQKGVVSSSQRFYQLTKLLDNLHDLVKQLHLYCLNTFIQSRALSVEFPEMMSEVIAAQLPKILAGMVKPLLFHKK
Thyrotropin-releasing hormone receptor (Homo sapiens), sequence (P34981 whole entry, looked up): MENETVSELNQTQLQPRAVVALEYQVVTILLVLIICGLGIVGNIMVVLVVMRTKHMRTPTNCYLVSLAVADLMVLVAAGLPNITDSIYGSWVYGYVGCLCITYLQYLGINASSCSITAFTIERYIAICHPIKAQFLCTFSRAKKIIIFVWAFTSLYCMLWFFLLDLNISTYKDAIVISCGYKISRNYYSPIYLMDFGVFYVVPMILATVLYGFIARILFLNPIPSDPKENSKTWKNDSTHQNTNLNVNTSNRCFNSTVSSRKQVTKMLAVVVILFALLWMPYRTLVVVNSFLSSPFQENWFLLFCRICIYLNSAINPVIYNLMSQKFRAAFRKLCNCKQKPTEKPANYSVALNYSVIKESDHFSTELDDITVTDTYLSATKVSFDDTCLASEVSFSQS
Nuclear receptor subfamily 1 group I member 2 (Homo sapiens), sequence (O75469 whole entry, looked up): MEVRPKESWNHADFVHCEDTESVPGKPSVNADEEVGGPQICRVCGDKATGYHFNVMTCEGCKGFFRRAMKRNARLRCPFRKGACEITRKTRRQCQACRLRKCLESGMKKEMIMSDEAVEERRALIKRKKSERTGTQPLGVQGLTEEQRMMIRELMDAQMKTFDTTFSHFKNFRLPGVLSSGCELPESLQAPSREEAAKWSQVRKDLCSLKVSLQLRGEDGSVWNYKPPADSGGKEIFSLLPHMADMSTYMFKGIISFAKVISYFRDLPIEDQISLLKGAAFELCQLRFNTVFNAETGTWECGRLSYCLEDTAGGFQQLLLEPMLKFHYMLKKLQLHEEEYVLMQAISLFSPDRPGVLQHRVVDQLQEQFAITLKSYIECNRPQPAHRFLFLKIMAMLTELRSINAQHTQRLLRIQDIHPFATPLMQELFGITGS

O=C(N/N=C/c1ccc([N+](=O)[O-])o1)c1cc([N+](=O)[O-])cc([N+](=O)[O-])c1O
active: Potency [9] 21.1 µM | Potency [11] 23.7 µM | Potency [12] 13.3 µM
inactive: Potency [1] | Potency [2] | Potency [3] | Potency [4] | Potency [5] | outcome [6] | Potency [7] | outcome [8] | Potency [10] | max activation [13] 3.24% | outcome [14] | Potency [15] | Potency [16] | Potency [17] | Potency [18]

C[C@H]1O[C@H](OC2[C@@H](O)[C@@H](O)C(O)[C@H](O)[C@H]2O)[C@@H](N)C[C@@H]1N=C(N)C(=O)O (stereo partly specified)
inactive: Potency [1] | Potency [2] | Potency [3] | Potency [4] | Potency [5] | outcome [6] | Potency [7] | outcome [8] | Potency [9] | Potency [11] | Potency [19] | Potency [12] | Potency [16] | Potency [17] | Potency [18]

O=C(O)c1cc(I)cc(I)c1I
inactive: Potency [1] | Potency [2] | Potency [3] | Potency [4] | Potency [5] | outcome [6] | Potency [7] | outcome [8] | Potency [9] | Potency [10] | Potency [11] | Potency [19] | Potency [20] | Potency [16] | Potency [17] | Potency [18]

CC(C)c1ccc(NC(=O)N(C)C)cc1
inactive: Potency [1] | Potency [2] | Potency [3] | Potency [4] | Potency [5] | outcome [6] | Potency [7] | outcome [8] | Potency [9] | Potency [11] | Potency [12] | Potency [16] | Potency [17] | Potency [18]
active: Potency [20] 30.6 µM

N#CC(C#N)=C(C#N)C#N
inactive: Potency [1] | Potency [2] | Potency [3] | Potency [4] | Potency [5] | outcome [6] | Potency [7] | outcome [8] | Potency [10] | Potency [19] | Potency [20] | Potency [16] | Potency [17] | Potency [18]

OC[P+](CO)(CO)CO
inactive: Potency [1] | Potency [2] | Potency [3] | Potency [4] | Potency [5] | outcome [6] | Potency [7] | outcome [8] | Potency [9] | Potency [10] | Potency [11] | Potency [19] | Potency [12] | Potency [16] | Potency [17] | Potency [18]
active: Potency [20] 61.8 µM

O=C(O)C(O)C(O)C(=O)O (stereo unspecified)
inactive: Potency [1] | Potency [2] | Potency [3] | Potency [4] | Potency [5] | outcome [6] | Potency [7] | outcome [8] | Potency [9] | Potency [10] | Potency [11] | Potency [19] | Potency [12] | Potency [16] | Potency [17] | Potency [18]

CC(C)(C)NCC(O)c1cc(Cl)c(N)c(C(F)(F)F)c1 (stereo unspecified)
inactive: Potency [1] | Potency [2] | Potency [3] | Potency [4] | Potency [5] | outcome [6] | Potency [7] | outcome [8] | Potency [10] | Potency [19] | Potency [20] | max activation [13] 8.47% | outcome [14] | Potency [15] | Potency [16] | Potency [17] | Potency [18]

CCCBr
inactive: Potency [1] | Potency [2] | Potency [3] | Potency [4] | Potency [5] | outcome [6] | Potency [7] | outcome [8] | Potency [9] | Potency [11] | Potency [12] | Potency [20] | Potency [16] | Potency [17] | Potency [18]

CC(Oc1cc(Cl)c(Cl)cc1Cl)C(=O)O (stereo unspecified)
active: Potency [3] 48.7 µM
inactive: Potency [1] | Potency [2] | Potency [4] | Potency [5] | outcome [6] | Potency [7] | outcome [8] | Potency [9] | Potency [11] | Potency [19] | Potency [12] | Potency [16] | Potency [17] | Potency [18]

Cc1ccc2c(C)cccc2c1
inactive: Potency [1] | Potency [2] | Potency [3] | Potency [4] | Potency [5] | outcome [6] | Potency [7] | outcome [8] | Potency [9] | Potency [10] | Potency [11] | Potency [19] | Potency [12] | Potency [20] | Potency [16] | Potency [17] | Potency [18]

CC(Cc1ccccc1)NCc1ccccc1Cl (stereo unspecified)
inactive: Potency [1] | Potency [2] | Potency [3] | Potency [4] | Potency [5] | outcome [6] | Potency [7] | outcome [8] | Potency [9] | Potency [11] | Potency [19] | outcome [14] | Potency [15] | Potency [16] | Potency [17] | Potency [18]

C[N+](C)(C)CCOC(=O)C(O)(c1ccccc1)c1ccccc1
inactive: Potency [1] | Potency [2] | Potency [3] | Potency [4] | Potency [5] | outcome [6] | Potency [7] | outcome [8] | Potency [9] | Potency [10] | Potency [11] | Potency [19] | Potency [12] | Potency [20] | max activation [13] -2.47% | outcome [14] | Potency [15] | Potency [16] | Potency [17] | Potency [18]

CCOP(=O)(O)C(N)=O
inactive: Potency [1] | Potency [2] | Potency [3] | Potency [4] | Potency [5] | outcome [6] | Potency [7] | outcome [8] | Potency [9] | Potency [11] | Potency [19] | Potency [12] | Potency [16] | Potency [17] | Potency [18]

CC(C)(C)c1ccc(CCOc2ncnc3ccccc23)cc1
inactive: Potency [1] | Potency [2] | Potency [3] | Potency [4] | Potency [5] | outcome [6] | Potency [7] | outcome [8] | Potency [9] | Potency [10] | Potency [11] | Potency [20] | Potency [16] | Potency [17] | Potency [18]
